In PubChem BioAssay AID2107 (National Center for Advancing Translational Sciences (NCATS), 2009):
Out of some 240,000 compounds screened, about 20 (0.008%) were called active. About 1% were inconclusive and are not listed. The call rests on the fitted dose curve; in most records, active means well fitted inhibition curve with a large enough effect; inconclusive means small, poorly fitted or top-dose-only effect, or effect the other way; inactive means flat fitted curve, though single readings scatter. Only a sample is shown.

The compounds below were run against Alpha-galactosidase A (Homo sapiens) (UniProt P06280) (assay: qHTS Assay for Inhibitors and Activators of Human alpha-Galactosidase From Spleen Homogenate). Settings: 4MU-alpha-Gal fluorescence, 40 min; series mostly up to 80 µM; activity change, negative = inhibition: at the top concentration.
From the text: NIH Chemical Genomics Center [NCGC] NIH Molecular Libraries Probe Production Centers Network [MLPCN] MLPCN Grant: R03 MH084842-01 Assay Submitter (PI): Wei Zheng NCGC Assay Overview: Alpha-galactosidase is a homodimeric glycoprotein that hydrolyzes the terminal alpha-galactosyl moieties from glycolipids and glycoproteins. Deficiency of this enzyme results in Fabry Disease with progressive accumulation of globotriaosylceramide and other glycosphingolipids in vascular endothelial cells that causes renal failure, myocardial infarction and stroke, and premature death in patients. It has been reported that the improper folding and trafficking of alpha-galactosidase resulting from genetic mutations may account for a significant number of Fabry patients. […] We optimized this alpha-galactosidase assay in 1536-well plate format for identification of novel small molecule inhibitors or activators with structures other than the sugar analogs in order to develop new pharmacological chaperones. In particular, this assay is directed towards discovering compounds active in more natural setting, tissue homogenate, that may have been missed by screens of the purified enzyme under more stringent conditions.
NCGC Assay Protocol Summary: This is a fluorogenic enzyme assay with 4-methylumbelliferyl-alpha-D-galactopyranoside as the substrate and human spleen homogenate containing alpha-galactosidase as the enzyme preparation. Upon hydrolysis of this fluorogenic substrate, the resulting product, 4-methylumbelliferone (which excites at 365 nm and emits at 440 nm) can be detected by a fluorescence plate reader. Data were normalized to the controls for basal activity (without enzyme) and 100% activity (with enzyme). The AC50 values were determined from concentration-response data modeled with the standard Hill equation. Assay buffer: 50 mM citric acid (titrated with potassium phosphate to pH 5.0), 0.01% Tween-20 (pH 5.0 is an optimal condition for this enzyme assay) 1536-well assay protocol for the alpha-galactosidase from human spleen homogenate: (1) Add 2 ul/well spleen homogenate (1 ug) (2) Add 23 nL compounds in DMSO solution. The final titration was 0.5 nM to 58 uM. (3) Add 2 ul of substrate (1 mM final) (4) Incubate at 37C for 40 min (5) Add 2 ul stop solution (1M NaOH and 1M Glycine mixture, pH 10) (6) Detect the assay plate in a ViewLux plate reader (PerkinElmer) with Ex=365 nm and Em=440nm. Keywords: Alpha-galactosidase, Fabry Disease, pharmacological chaperone, chaperone therapy, high throughput screening, alpha- galactosidase inhibitor, MLSMR, MLSCN, NIH Roadmap, qHTS and NCGC
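Further: 0% = enzyme with vehicle and -100% = no enzyme basal signal.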

Alpha-galactosidase A (Homo sapiens), sequence (P06280 32-429 limits assumed): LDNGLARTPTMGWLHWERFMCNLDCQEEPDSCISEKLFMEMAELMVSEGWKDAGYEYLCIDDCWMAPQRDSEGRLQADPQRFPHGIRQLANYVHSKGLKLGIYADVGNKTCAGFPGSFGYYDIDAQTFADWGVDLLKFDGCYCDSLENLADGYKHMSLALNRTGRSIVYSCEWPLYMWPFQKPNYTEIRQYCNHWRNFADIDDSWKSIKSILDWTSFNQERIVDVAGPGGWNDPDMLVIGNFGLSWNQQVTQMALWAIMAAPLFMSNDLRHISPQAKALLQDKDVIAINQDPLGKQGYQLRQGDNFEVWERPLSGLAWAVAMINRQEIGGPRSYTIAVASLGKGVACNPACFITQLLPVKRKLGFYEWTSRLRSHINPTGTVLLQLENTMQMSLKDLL

Activity change, negative = inhibition, inactive:
CSc1ccc(S(=O)(=O)Nc2cccc(F)c2)cc1 3.92%
COC(=O)c1ccc(C(NC(=O)OCc2ccccc2)/C(F)=C/[C@@H](C)C(=O)O)cc1 (stereo not given in full) -4.12%
Cc1ccc(-c2csc(N(Cc3ccco3)C(=O)c3cccs3)n2)cc1 2.51%
O=C(Nc1cc(C(=O)Nc2ccc(S(=O)(=O)O)cc2)cc(C(=O)Nc2ccc(S(=O)(=O)O)cc2)c1)Nc1cc(C(=O)Nc2ccc(S(=O)(=O)O)cc2)cc(C(=O)Nc2ccc(S(=O)(=O)O)cc2)c1 3.78%
Cc1ccccc1OCCC(=O)OCC(=O)NC(C)c1ccccc1 (stereo not given) 1.89%
CC[C@H](C)[C@H](NC(=O)[C@H](Cc1ccc(O)cc1)NC(=O)[C@@H](NC(=O)[C@H](CCCN=C(N)N)NC(=O)[C@@H](N)CC(=O)O)C(C)C)C(=O)N[C@@H](Cc1cnc[nH]1)C(=O)N1CCC[C@H]1C(=O)N[C@@H](Cc1ccccc1)C(=O)O -0.483%
CC(=O)Nc1ccc(S(=O)(=O)N2N=NC3C2C2CC4C3(CN(C(=O)OC(C)(C)C)S4(=O)=O)O2)cc1 (stereo not given) -1.71%
CSCCC(NC(=O)c1cc([N+](=O)[O-])cc([N+](=O)[O-])c1)c1nc2ccccc2[nH]1 (stereo not given) 18.7%
CCOc1c2ccc(C(=O)NC3CCCc4ccccc43)cc2nn1CC (stereo not given) 5.93%
Cc1cc(C)c(NC(=O)C[N+](C)(C)CC(O)COc2cccc3ccccc23)c(C)c1 (stereo not given) -14%
CCOC(=O)Cc1csc(SCc2cc(=O)oc3cc(O)ccc23)n1 9.37%
CC1(C)CC(=O)c2cnc3nc4ccccc4n3c2C1 7.68%
COCC1CCCN(Cc2cn[nH]c2-c2cc3ccccc3o2)C1 (stereo not given) -8.79%
Cc1cc(Cl)ccc1C(=O)C1CCCN(C(=O)CCN2CCCO2)C1 (stereo not given) -13%
CC(C)Cn1c(N)c(C(=O)COC(=O)CN2C(=O)C3CC=CCC3C2=O)c(=O)n(C)c1=O (stereo not given) 1.23%
O=C(NNc1ccccc1Cl)C(O)(c1cccc(C(F)(F)F)c1)c1cccc(C(F)(F)F)c1 -3.52%
O=C(NCc1ccccn1)[C@]1(C(F)(F)F)C[C@H](CCc2ccccc2)CCCO1 2.9%
Cc1cccc(C)c1N1CCN(S(=O)(=O)N2CCCCC2)CC1 5.18%
Cc1cccc2nc(CSc3nc4[nH]ncc4c(=O)n3-c3cccc(Cl)c3)cc(=O)n12 5.01%
N#Cc1ncc(C(F)(F)F)cc1Oc1cccnc1 -18%
CNC(=O)[C@]1(C(F)(F)F)C[C@H](CCc2ccccc2)CCCO1 -17.7%
COc1ccc(C[C@H](C(=O)O)N2C(=O)c3ccc(C(=O)O)cc3C2=O)cc1 -9.39%
Cc1ccccc1N(C(=O)Cc1cccs1)C(C(=O)NC1CCCCC1)c1cn(C)nc1C (stereo not given) -4.95%
C[C@@H]1O[C@@H](OC[C@H]2O[C@@H](Oc3cc(O)c4c(c3)O[C@H](c3ccc(O)c(O)c3)CC4=O)[C@H](O)[C@@H](O)[C@@H]2O)[C@H](O)[C@H](O)[C@H]1O 3.44%
CCOC(=O)C1CCN(c2c(Nc3cc(C)cc(C)c3)c(=O)c2=O)CC1 -0.907%
NC(=O)NC(=O)CSc1nc2cc([N+](=O)[O-])ccc2n1-c1cccc(C(F)(F)F)c1 -1.63%
C[C@H]1CCC[C@@]2(C)CCCC[C@]12O 2.2%
C=C1CCN(C(CC(C)C)C(=O)NCc2cc(OC)c(OC)c(OC)c2)S(=O)(=O)c2ccccc21 (stereo not given) -16.2%
COc1ccc(C2/C=C\CN(Cc3ccco3)C(C)C(=O)N2Cc2ccc(F)cc2)cc1 (stereo not given) 4.4%
COc1cc(C2OC(c3cc(OC)c(OC)c(OC)c3)C(C)C2C)cc(OC)c1OC (stereo not given) 5.9%
COc1ccc(CN(C(=O)CSc2nnc(-c3ccc(OC)c(OC)c3)o2)c2ccc(F)cc2)cc1 10%
C=CCC(C)(O)c1ccco1 (stereo not given) -6.7%
CCCCCNC(=O)c1cccnc1SCC(=O)Nc1ccccc1OC -4.08%
CC1(C)CC(N2CCN(C(c3ccccc3)c3ccccc3)CC2)=CC(=[N+]2CCCCC2)C1 3.27%
COc1ccccc1C(=O)N1CCN=C1SCc1cccnc1 0.71%
O=C(NCCCn1ccnc1)c1cc(-c2ccccc2)on1 -0.698%
C=C(C)C1CC=C(C)C(O)C1 (stereo not given)
C=CCN1c2ccccc2[C@]23C[C@@H](C(=O)OC)N(S(=O)(=O)c4ccc([N+](=O)[O-])cc4)C2=NC(C(=O)OC)=C(C(=O)OC)[C@H]13 -4.05% [at 17.5 µM]
[O-][n+]1onc2c1CCc1[nH]c(-c3ccccc3)nc1-2 1.23%
CC(=O)CC(c1ccccc1)C1C(=O)Oc2ccccc2C1=O (stereo not given) -10.1%
Cc1nn(C)c(C(=O)NNC(=S)NC2CCCCC2)c1Cl 2.34%
NCCCCC(N)C(=O)O (stereo not given) 2.41%
Cn1c(SCC(=O)N/N=C/c2ccc(O)c(O)c2)nc2ccccc21 3.66%
O=c1cc(-c2ccc(O)cc2)oc2c([C@@H]3O[C@H](CO)[C@@H](O)[C@H](O)[C@H]3O)c(O)cc(O)c12 -17.6%
CCN(CC)c1ccc(/C=N/NC(=O)c2cnccn2)c(O)c1 -14.2%
O=C(NCCCO)/C(=C\C=C\c1ccccc1)NC(=O)c1ccccc1Cl 1.56%
COc1ccc(/C=N/Nc2ncnc3sc4c(c23)CCCC4)cc1O 4.96%
COc1ccccc1C1C(C#N)=C(N)Oc2c1c(-c1ccccc1)nn2-c1ccccc1 (stereo not given) 6.59%
CC[C@H](C)[C@H](NC(=O)[C@@H](N)CCC(=O)O)C(=O)N[C@@H](CC(C)C)C(=O)N[C@@H](CC(=O)O)C(=O)N[C@H](C(=O)N1CCC[C@H]1C(=O)N[C@@H](CO)C(=O)N[C@H](C(=O)O)[C@@H](C)O)C(C)C -4.11%
C[C@]1(C(=O)NCCc2c[nH]c3ccccc23)C=C[C@@H](Cc2ccccc2)N1C(=O)c1ccccc1
CCC1(CC)C(=O)C2=C3C1[C@H](C(=O)OC)C=C(C(=O)OC)C[C@H]3[C@H]1C(=O)N(Cc3ccccc3)C(=O)[C@H]1[C@H]2C (stereo not given in full) 6.6%
COc1ccc2c3c1O[C@H]1C[C@@H](O)C=C[C@@]31CCN(C)C2
OCCNCc1cccc(OCc2ccccc2Cl)c1 -3.03%
CC1=NN(C(=O)c2ccc(Br)cc2)C(O)(c2ccccc2)C1 (stereo not given) 6.29%
Cc1ccc(-c2nn(CC(C)(C)C)c3ncnc(N)c23)cc1 -4.25%
COc1ccc(-c2c(C)cc3oc(=O)cc(-c4ccccc4)c3c2C)cc1OC 1.37% [at 119 µM]
COC(=O)Cc1csc(/N=C/c2c(O)n(-c3cccc(C(F)(F)F)c3)c(=O)c3ccccc23)n1 3.19%
C/C(CCN1CCCCc2nc(C)c(C)cc21)=N\O[C@@H](C)c1cn([C@@H]2COC[C@@H]2O)nn1 2.02% [at 17.5 µM]
Cc1nc(C(=O)NCc2ccccc2)sc1C1(C)CC(c2cccnc2)=NO1 (stereo not given) 10.3%
CCOC(=O)c1cc(C)nc(S(C)(=O)=O)c1C#N 7.86%
Cc1cc2oc(=O)cc(-c3ccccc3)c2c(C)c1/C=C/c1ccc(F)cc1 10.4% [at 119 µM]
CCOc1ccc(NC(=O)COc2ccc(C(=O)NC3CCCc4ccccc43)cc2OC)cc1 (stereo not given) 8.14%
O=C(COC(=O)c1ccc(Cl)nc1)NCc1ccc2c(c1)OCO2 1.1%
COc1cc(OC)c2c(C)cc(=O)oc2c1C(CCN1CCCCC1)c1ccc(N(C)C)cc1 (stereo not given) -6.87%
COCCCNC(=S)NCCNc1nc2cc(C)c(C)cc2cc1C#N 10.9%
O=C(O)c1ccc(/C=C2/SC(=S)N(c3cccc(C(F)(F)F)c3)C2=O)cc1 5.07%
CCO[C@@H]1OC(C(=O)NCc2nc3ccccc3[nH]2)=C[C@H](C2CCCCC2)[C@H]1CCCO 2.53%
C=CCCN(C(Cc1ccccc1)C(=O)OC)S(=O)(=O)c1cc(Br)ccc1Br (stereo not given) 0.915%
COc1ccc(CN2CCC(=O)c3ccccc3S2(=O)=O)cc1 -16.2%
CCOC(=O)C1=C(C)NC2=C(C(=O)CC(C)(C)C2)C1c1ccsc1 (stereo not given) 12.5%
O=C(NCC1CC1)C1(C(F)(F)F)C/C(=C\CCO)CCCO1 (stereo not given) 6.89%
Cc1scc(C(=O)NNC(=S)NCC(C)C)c1C 1.16%
CCCN1CCC(=O)N(C(CSc2ccc(C)cc2)Cc2ccccc2)CC1 (stereo not given) -1.75%
Cc1cc(C(=O)OCC(=O)N2c3ccccc3NC(=O)C2(C)C)c(C)n1-c1ccccc1 13.9%
O=C1/C(=C\c2ccccc2Cl)SC(=S)N1CCC(=O)N1CCCc2ccccc21 0.217%
COc1cccc(N(C(=O)c2ccn[nH]2)C2(C(=O)Nc3c(C)cccc3C)CCCCC2)c1 1.18%
OCC1(Cc2ccccc2C(F)(F)F)CCN(Cc2cccc3cnccc23)CC1 20.6%
C=C1/C(=C\C=C2\CCCC3(C)C2CCC3C(C)/C=C/C(O)C2CC2)CC(O)CC1O (stereo not given) -8.26%
Cc1noc(C)c1-c1ccc2ncnc(NCc3ccc4[nH]ccc4c3)c2c1 6.61%
CC(=O)OCC(NC(=O)C(Cc1ccccc1)NC(=O)OC(C)(C)C)C1OC(n2ccc(=O)[nH]c2=O)C(OC(C)=O)C1OC(C)=O (stereo not given) 10.3%
COc1ccc(C2CC(O)(c3ccccc3)Oc3cc(C)cc(C)c32)cc1 (stereo not given) 4.13%
Cn1c(N)c(C(=O)COC(=O)/C=C/c2ccc(OC(F)F)cc2)c(=O)n(C)c1=O 5.56%
COc1ccc(Br)cc1C1C2C=CCC(C)C2C(=O)N1Cc1ccccc1 (stereo not given) -6.92%
N#CC1=C(N)Oc2c(ccc3cccnc23)C1c1ccncc1 (stereo not given) 0.687%
COC(=O)C1(C(C)=O)CC2=CC[C@H]3C(=O)N(c4ccccc4)C(=O)[C@H]3[C@@H]2Cc2ccccc2[C@@H]1C[N+](=O)[O-] (stereo not given in full)
N#Cc1ccc(OCc2nnc(-c3ccc([N+](=O)[O-])cc3)o2)cc1 3.78%
CCOCCOC(=O)C(C)Oc1ccc(Oc2ncc(C(F)(F)F)cc2Cl)cc1 (stereo not given) -8.18%
CSc1ccccc1N1CCN(CCCCCC(=O)NC2CCCc3ccccc32)CC1 (stereo not given) -14.7%
Cc1cc(N(C)C)nc(Cl)n1 8.47%
Cc1cccc(NC(=S)NCCc2ccc(F)cc2)c1C -0.123%
